# TRPV1 PAM: enhances activation of the human vanilloid receptor TRPV1; TRPV1-expressing cells, Fluo-8 calcium influx, capsaicin EC20 potentiation; potentiation, % at 8.33 µM; Q8NER1; actives 0.02% (n = 320,000); in the data active = potentiation above about 80%; inconclusive = between about 30% and that limit; also: 0% is about no effect
#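 TRPV1-expressing cells were cultured overnight at 35.5C and loaded with Fluo-8 calcium dye for 40 to 90 min at room temperature. After a 10 s baseline, compound was added and calcium influx was read kinetically for 3 min (ex 480/em 520 nm).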
# TRPV1 ag: activates the human vanilloid receptor TRPV1; activation, % at 8.33 µM; TRPV1-expressing cells, Fluo-8 calcium influx, agonist mode; Q8NER1; actives 0.19% (n = 320,000); in the data active = activation above about 80%; inconclusive = between about 30% and that limit; also: 0% is about no effect
#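 TRPV1-expressing cells were cultured overnight at 35.5C and loaded with Fluo-8 calcium dye for 40 to 90 min at room temperature. After a 10 s baseline, compound was added and calcium influx was read kinetically for 3 min (ex 480/em 520 nm).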
# ClpP mod: qHTS Assay for Activators of ClpP. Potency, µM (titrated, usually from 57.5 µM), without a hit: top-dose activity change, negative = active. AID 651965, 2013. actives 1.9% (n = 340,000). purified B. subtilis ClpP, FRET peptide cleavage, 20 min. ATP-dependent Clp protease proteolytic subunit (Bacillus subtilis (strain 168)), P80244; active = well fitted falling curve with a large enough effect; inconclusive = small, poorly fitted or top-dose-only effect; inactive = no such curve, though single readings can be large or run the other way; also: potency is read from the fitted curve at half-maximal effect; the source files actives as falling curves though it sought activators and does not explain the sign; nearly all actives have a fitted effect of over 65% in size
#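 ClpP 10 microg/mL final, pH 8 Tris/KCl buffer with BSA, glycerol, Tween-20; compound pinned in; FRET-FV substrate; RT 20 min; Ex320/Em430; ΔFRET vs ADEP 5.8 microM, DMSO, no enzyme.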
# KCNH2 WT inh: inhibitors of human wildtype KCNH2 potassium channel; U2OS, BacMam KCNH2, thallium flux FluxOr; hits give low values; activity change, % at 1.84 µM; Q12809; actives 0.37% (n = 340,000);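 active = maximum activity change below -70%; inconclusive = maximum activity change between -70% and -50%; inactive = maximum activity change above -50%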; also: % is scaled to controls: 0 for no effect and ±100 for the full control effect
#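 U2OS cells transduced with wild-type KCNH2 virus are loaded with FluxOr dye for 45 min, and thallium flux is measured in kinetic reads before and after stimulation buffer. Rate constants are normalized to DMSO controls.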
# p53 reactivation: mutant p53 re-activation in reporter cells; actives 0.063% (n = 320,000); Potency, µM (highest dose often 92.2 µM), inactives show top-dose activity change, positive = activation, hits mostly activators; H1299 p53-A138V BP100-luciferase reporter, luminescence, 24 h; active = well fitted activation curve with a large enough effect; inconclusive = small, poorly fitted or top-dose-only effect; inactive = no such curve, though single readings can be large or run the other way; also: potency is read from the fitted curve at half-maximal effect; % of control where 0% means no effect; nearly all actives have a fitted effect of over 45% in size
#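 H1299 (p53-null), stable ts p53-A138V + BP100-Luc; 1000 cells/well, Opti-MEM/10% FBS; cpd 4 pt, 1:5; 24 h, 37 deg C, 5% CO2; detection reagent 10 min RT; luminescence.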
# KCNH2 3.1 block: blocks the human KCNH2 3.1 channel isoform. U2OS KCNH2 3.1, thallium flux FluxOr; hits give low values. activity change, % (tested at about 1.8 µM). actives 0.95% (n = 340,000);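 active = maximum activity change below -70%; inconclusive = maximum activity change from -70% to -50%; inactive = maximum activity change above -50%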;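 also: thallium influx rate constant from kinetic fluorescence after stimulation buffer; % is scaled to controls: 0 for no effect and ±100 for the full control effect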
#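 We transduce U2OS cells with the mutant 3.1 virus, culture them overnight, load FluxOr with Red40 quencher for 45 min, then add stimulation buffer and read kinetically for 2 min to derive a normalized rate constant.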
# * marks the source's active call; other numbers are inactive results; u = inconclusive; x = no result given; ! = a repeat was not active. Most compounds without a hit are left out; they make up all but 2.6% or so of the library.
SMILES,TRPV1 PAM,TRPV1 ag,ClpP mod,KCNH2 WT inh,p53 reactivation,KCNH2 3.1 block
COC(=O)c1cc(S(=O)(=O)N2CCN(c3ccccc3F)CC2)c[nH]1,-8,9,1%,8,-7%,-79*
Fc1ccc(Nc2nc(SCc3ccc(Cl)cc3)nc3ccccc23)cc1,x,x,35µM*,x,x,x
CCOC(=O)c1c(C)[nH]c(C(=O)N/N=C/c2cc([N+](=O)[O-])ccc2O)c1C,u,0,x,-21,12%,-70*
CC(=O)Nc1ccccc1-c1nc2ccccc2n(C(C)C(=O)Nc2cc(Cl)ccc2C)c1=O (stereo not drawn),x,x,-6%,x,x,x
CN1OC[C@@H]2CN(C(=O)NC3CCCCC3)[C@H](c3ccc(N4CCCCC4)cc3)C[C@@H]21,x,x,0%,x,x,x
Cc1ccc(S(=O)(=O)N2CCCCC2)cc1,-7,-2,1%,2,12%,1
O=C1c2cccc3cccc(c23)C(=O)N1c1ccncc1,0,4,10µM*,4,-4%,14
O=C(Cn1c(-c2cccs2)cc2cc(F)ccc21)N1CCN(c2cccc(Cl)c2)CC1,x,x,28µM*,x,x,x
C/C(=N\NC(=O)CN1CCN(Cc2ccccc2)CC1)c1ccncc1,x,x,x,5,1%,2
CN1C(=O)C(C)(C)N(C(=O)c2cccc([N+](=O)[O-])c2)c2ccccc21,9,u,x,0,x,-100*
CCN(CC)CCOC(=O)c1ccc(NC(=O)CCn2c(=O)oc3ccccc32)cc1,x,x,-1%,x,x,x
OC(c1ccc(F)cc1)c1ncc(-c2ccc3ccccc3c2)[nH]1 (stereo not drawn),x,x,4%,x,x,x
O=C(NCCC1=CCCCC1)C1CCN(S(=O)(=O)N2CCOCC2)CC1,-5,5,1%,8,7%,-71*
CCC(=O)Oc1ccc2c(C)cc(=O)oc2c1C,-2,-1,52%,3,13%,-3
COC(=O)c1c(NC(=O)CCCC(=O)O)sc(C)c1C,-5,3,-9%,4,2%,-83*
COc1cccc(C(=O)CN2C3=NCCCN3c3ccccc32)c1,9,2,-2%,-6,-3%,-93*
Cc1ccc2cc(C#N)c(NCCNC(=S)NCCCN(C)C)nc2c1C,6,0,u,9,1%,-1
CCCc1nc(N2CCOCC2)c(C#N)c2c1CCCC2,-6,21,32µM*,-6,3%,12
OCC1(CCOc2ccccc2)CCN(Cc2cn[nH]c2-c2ccc(F)cc2)CC1,0,0,x,u,-3%,-104*
Fc1ccccc1Cc1cn2cc(-c3ccc(Cl)cc3)nc2s1,x,x,0%,x,x,x
COc1ccc(CN2CCc3c([nH]c4ccccc34)C2)c(OC)c1C,-1,14,28µM*,15,x,-79*
CCCCCn1c(=O)[nH]c2cc(C(=O)NCCN3CCOCC3)ccc2c1=O,x,x,28µM*,12,x,8
Brc1ccc(-c2cnc(-c3cccs3)o2)cc1,-7,u,32µM*,2,u,-4
O=C(NCc1ccccc1)Nc1cccn(Cc2ccc(F)cc2)c1=O,-17,u,32µM*,3,-4%,9
Cc1cccc(N(Cc2cc3ccc(C)cc3[nH]c2=O)S(=O)(=O)c2ccccc2)c1,6,4,25µM*,8,2%,-7
SMILES,TRPV1 PAM,TRPV1 ag,ClpP mod,KCNH2 WT inh,p53 reactivation,KCNH2 3.1 block
Cc1ccc(NC(=O)CN2C(=O)C(c3ccc(F)cc3)=NC2(C)C)c(C)c1,x,x,1%,x,x,x
CC1CCN(Cc2c(O)ccc3c(=O)c(-c4cccc(Cl)c4)c(C(F)(F)F)oc23)CC1,x,x,-1%,x,x,x
Cc1cccc(CS(=O)(=O)Cc2ccc(C(=O)NCCCN3CCOCC3)o2)c1,0,2,28µM*,-9,-2%,3
CCC(C)Sc1cc(-c2nc3ccccn3c2NC2CCCCC2)ccc1OC (stereo not drawn),-12,0,4%,3,-17%,-149*
COCCCNCCCCOc1ccc(OCc2ccccc2)cc1,7,0,-1%,47,0%,-77*
CNC(=O)C(=O)NCC1OCCN1S(=O)(=O)c1ccc(C)cc1 (stereo not drawn),-6,-3,1%,-207*,29%,-5
CC1=C(C(=O)N2CCOCC2)C(c2cccc(C)c2)NC(=S)N1 (stereo not drawn),-27,0,1%,-42,6%,4
CS(=O)(=O)N1CCCC(C(=O)Nc2ccc(Br)cc2F)C1 (stereo not drawn),3,5,x,-12,7%,-7
CCOc1ccc2ncc3c(-c4cccc(OC)c4)nn(-c4ccccc4)c3c2c1,x,x,10µM*,x,x,x
O=c1[nH][nH]c2c1[C@H](c1ccc(Cl)cc1)O[C@H](C1CC1)C2,x,x,-3%,x,x,x
O=C(Nc1ccc(F)cc1)N(Cc1ccco1)Cc1cc2cc3c(cc2[nH]c1=O)OCO3,-3,1,32µM*,-8,-12%,-8
CCC(=O)Nc1ccc(-c2cc(-c3ccccc3)nc(-c3ccc(NC(=O)CC)cc3)n2)cc1,-7,-2,u,-5,-7%,6
Cc1cccc(S(=O)(=O)c2cn(Cc3ccccc3)c3cc(N4CCCCC4C)c(F)cc3c2=O)c1 (stereo not drawn),x,x,5%,x,x,x
COc1ccc(-c2cc(-c3ccc4c(c3)NC(=O)CO4)nc3c2COc2ccc(C)cc2-3)cc1,x,x,-8%,x,x,x
CC(C(=O)Nc1ccc([N+](=O)[O-])cc1)N1CCN(C/C=C/c2ccccc2)CC1 (stereo not drawn),-39,18,-3%,-194*,-1%,16
CCCNC(=S)N1CCC(Cc2ccccc2)CC1,-14,27,-1%,8,0%,-11
Cc1ccc(N(CC2=NCCN2)c2cccc(O)c2)cc1,-4,-3,u,-31,-6%,-80*!

# Source: PubChem
